Results as given in PubChem BioAssay (NCATS).
Records with an inconclusive call do not appear. Entries that show only a call come without a potency. Active and inactive are the calls of the source. Unless noted, calls follow the shape of the dose curve; as a rule, active = well fitted curve in the direction sought with a large enough effect; inconclusive = small, poorly fitted or top-dose-only effect, or another doubt; inactive = no such curve, though single readings can be large; an effect the other way counts as inactive or inconclusive.

Experiments:
[1] = target: 3',5'-cyclic-AMP phosphodiesterase 4B (Homo sapiens) (UniProt Q07343); assay: qHTS Assay for Inhibitors of PDE-IV (AID 607; active = well fitted activation curve with a large enough effect in the main read-out, with a control signal flat, not every such curve was filed as active)
3',5'-cyclic-AMP phosphodiesterase 4B (Homo sapiens), sequence (Q07343 whole entry, looked up): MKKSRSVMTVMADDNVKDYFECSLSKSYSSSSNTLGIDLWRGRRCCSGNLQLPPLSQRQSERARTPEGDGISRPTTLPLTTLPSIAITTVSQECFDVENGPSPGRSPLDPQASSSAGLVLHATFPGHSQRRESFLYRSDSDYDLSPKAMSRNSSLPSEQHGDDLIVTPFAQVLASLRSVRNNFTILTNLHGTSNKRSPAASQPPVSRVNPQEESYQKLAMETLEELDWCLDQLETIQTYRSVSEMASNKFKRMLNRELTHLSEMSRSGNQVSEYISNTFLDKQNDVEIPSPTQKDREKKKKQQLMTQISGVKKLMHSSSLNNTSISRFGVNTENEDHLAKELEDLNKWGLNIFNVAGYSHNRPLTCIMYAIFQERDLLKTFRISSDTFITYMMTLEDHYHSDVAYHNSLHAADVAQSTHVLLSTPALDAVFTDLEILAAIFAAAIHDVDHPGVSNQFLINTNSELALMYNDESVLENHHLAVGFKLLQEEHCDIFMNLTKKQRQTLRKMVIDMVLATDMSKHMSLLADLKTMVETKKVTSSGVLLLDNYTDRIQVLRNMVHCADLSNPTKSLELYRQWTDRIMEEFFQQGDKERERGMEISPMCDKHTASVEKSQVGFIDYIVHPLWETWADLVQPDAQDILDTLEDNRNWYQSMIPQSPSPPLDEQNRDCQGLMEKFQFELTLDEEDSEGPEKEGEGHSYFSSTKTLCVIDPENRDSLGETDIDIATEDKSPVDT
Summary of the method: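 Cell-based read-out of cAMP via a modified cyclic nucleotide-gated channel and membrane potential dye (535/590 nm) in HEK293 cells expressing PDE4 endogenously. Compounds tested up to 22.9 uM final; 100 uM RO 20-1724 reference.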

[2] = system: Zika virus NS2B-NS3 protease (linked construct); assay: Primary screen NINDS Rhodamine qHTS for Zika virus inhibitors (AID 1347160); also: nearly all actives have a fitted effect of over 55% in size; also: potency is read from the fitted curve at half-maximal effect
Summary of the method: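 In 10 mM Tris-HCl pH 8.0 containing 0.01% Tween 20, linked NS2B-NS3 protease (25 nM final) is exposed to test compounds for 15 min. Cleavage of 1.5 microM Rhodamine110 substrate is tracked by fluorescence over 15 min.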

[3] = UWB1.289 Cancer Cell Toxicity qHTS against the NCATS CANVASS Library (AID 1347347); also: nearly all actives have a fitted effect of over 60% in size; also: potency is read from the fitted curve at half-maximal effect
Summary of the method: (§1)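 Viability read-out: CellTiter-Glo luminescence after 72 h compound exposure at 37 °C/5% CO2. Cells plated at 1000/well, 4 h pre-incubation; 11-point titration. Bortezomib served as control.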

[4] = U-118MG Cancer Cell Toxicity qHTS against the NCATS CANVASS Library (AID 1347351); also: potency is read from the fitted curve at half-maximal effect
Summary of the method: as §1

[5] = HPAF-II 24hr Apoptosis Induction qHTS against the NCATS CANVASS Library (AID 1347356)
Summary of the method: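 HPAF-II cells (500/well) in DMEM + 10% FBS were treated with an 11-point compound series for 24 hours at 37 degrees C. Caspase-3/7 activity was then read by Caspase-Glo DEVD luminescence after 15 min.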

[6] = HEK293 18hr Apoptosis Induction qHTS against the NCATS CANVASS Library (AID 1347357)
Summary of the method: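 Caspase-Glo 3/7 luminescence (15 min, room temperature) measured apoptosis after an 18-hour, 37 degrees C exposure of HEK293 cells (500 cells/well) to compounds in 11 points.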

[7] = HPAF-II 12hr Apoptosis Induction qHTS against the NCATS CANVASS Library (AID 1347358)
Summary of the method: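 HPAF-II cells (500/well, DMEM + 10% FBS) were exposed to compounds for 12 hours at 37 degrees C. Caspase-3/7 activity was then read by Caspase-Glo 3/7 luminescence after 15 min at room temperature.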

[8] = HPAF-II 18hr Apoptosis Induction qHTS against the NCATS CANVASS Library (AID 1347360)
Summary of the method: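 Caspase-3/7 activation was measured with luminescent Caspase-Glo 3/7 reagent (15 min, RT) in HPAF-II cancer cells (500 cells/well). Before detection, cells had been treated for 18 h at 37 C with compounds (11 points).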

[9] = KB-8-5-11 Cancer Cell Toxicity qHTS against the NCATS CANVASS Library (AID 1347364); also: nearly all actives have a fitted effect of over 75% in size; also: potency is read from the fitted curve at half-maximal effect
Summary of the method: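 KB-8-5-11 cells (500/well) in DMEM + 10% FBS were exposed to compounds in an 11-point qHTS series for 72 hr at 37C, 5% CO2. Viability was read by CellTiter-Glo luminescence.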

[10] = J3T Cancer Cell Toxicity qHTS against the NCATS CANVASS Library (AID 1347371); also: potency is read from the fitted curve at half-maximal effect
Summary of the method: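 J3T dog glioma cells (500 cells/well) were exposed to compounds in an 11-point series for 72 hr at 37C, 5% CO2. Cytotoxicity was read as ATP content by CellTiterGlo luminescence.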

[11] = target: Nuclear receptor subfamily 1 group I member 3 (Homo sapiens) (UniProt Q14994); assay: qHTS for Constitutive Androstane Receptor (CAR) Antagonist screened against the NCATS CANVASS Library (AID 1347372); also: potency is read from the fitted curve at half-maximal effect
Nuclear receptor subfamily 1 group I member 3 (Homo sapiens), sequence (Q14994 whole entry, looked up): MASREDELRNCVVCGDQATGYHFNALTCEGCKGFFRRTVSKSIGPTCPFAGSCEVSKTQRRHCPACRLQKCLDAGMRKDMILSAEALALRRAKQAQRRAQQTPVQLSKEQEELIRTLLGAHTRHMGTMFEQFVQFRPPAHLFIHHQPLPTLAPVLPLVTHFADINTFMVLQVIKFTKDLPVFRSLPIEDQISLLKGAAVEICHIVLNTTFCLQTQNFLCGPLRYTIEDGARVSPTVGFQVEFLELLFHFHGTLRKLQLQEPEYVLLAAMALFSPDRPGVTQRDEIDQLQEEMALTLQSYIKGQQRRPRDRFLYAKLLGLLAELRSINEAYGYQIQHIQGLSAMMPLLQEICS
Summary of the method: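 HepG2-CYP2B6-hCAR double-stable cells plated, 4hr attach; cpd pin-transferred; CITCO 50 nM final; 24hr 37C/5% CO2; CellTiter-Fluor 1hr (fluorescence), then ONE-Glo luminescence.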

[12] = 10-beta competent E. coli microbial cell viability qHTS against the NCATS CANVASS Library (AID 1347376); also: series mostly up to about 46 µM
Summary of the method: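 10-beta competent E. coli (0.9 OD culture diluted to 0.2 OD) exposed to compounds in an 11-point qHTS series, incubated overnight at 37C, 5% CO2. Viability read as ATP by BacTiter-Glo luminescence after 20 min at room temperature.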

[13] = qHTS for H2AX Agonists against the NCATS CANVASS Library (AID 1347378)
Summary of the method: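 Phospho-H2AX (S139) in CHO-K1 lysates measured by HTRF, reported as 665/615 nm emission ratio after 24 hr antibody incubation at room temperature. Cells were first treated with a compound series for 3 hr at 37C (0.76% DMSO final).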

[14] = Inflammasome Signaling qHTS Counterscreen: IL-1-beta AlphaLISA counterscreen against the NCATS CANVASS Library (AID 1347381);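 also: cell-free check with purified IL-1β in medium and no THP-1 cells; series mostly up to about 57 µM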
Summary of the method: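 To flag interference with the AlphaLISA read-out, a known amount of purified IL-1-beta (4 pg) replaced cell supernatant. Detection used anti-IL-1-beta acceptor beads, biotinylated antibody and streptavidin donor beads at room temperature.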

[15] = Cytotoxicity qHTS for assessment of Hepg2 cells membrane integrity screened against the NCATS CANVASS Library (AID 1347387)
Summary of the method: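 HepG2 cells (2000/well) attached overnight at 37C, then received compounds in an 11-point series at 0.59 nM - 46 uM final for 5 hr. LDH release was detected fluorometrically (ex 560/em 590 nm) with CytoTox-ONE reagent after 10 min at room temperature.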

[16] = qHTS assay for small molecule disruptors of mitochondrial membrane potential screened against the NCATS CANVASS Library (AID 1347389); also: nearly all actives have a fitted effect of over 60% in size; also: potency is read from the fitted curve at half-maximal effect
Summary of the method: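 HepG2 cells (2,000/well) were plated overnight at 37C, exposed to compound for 1 hr at 37C/5% CO2, then loaded with Mito-MPS dye for 30 min. Depolarization was read as a drop in red (590 nm) to green (535 nm) fluorescence ratio.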

[17] = qHTS for activators of dead-cell proteases activity screened against the NCATS CANVASS Library (AID 1347392);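 also: luminescence from protease leaking out of membrane-damaged cells cleaving impermeant substrate; rising signal means more cytotoxicity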
Summary of the method: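 Compounds are pin-transferred onto attached HepG2 cells, giving 11 final concentrations. After 5 h at 37C, AAF-aminoluciferin reagent is added and luminescence is recorded at room temperature.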

[18] = Vero-766 cells viability qHTS against the NCATS CANVASS Library: Counterscreen for Zika virus inhibition assay (AID 1347394); also: nearly all actives have a fitted effect of over 60% in size; also: potency is read from the fitted curve at half-maximal effect
Summary of the method: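 CellTiter Glo luminescence measured cytotoxicity after 72 h at 37C in uninfected Vero 766 cells, plated at 1000 cells/well. Compounds were applied in an 11-point series. Wells without cells defined 100% inhibition.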

[19] = Viability qHTS for inhibitors of the SERCaMP assay screened against the NCATS CANVASS Library (AID 1347400); also: nearly all actives have a fitted effect of over 70% in size; also: potency is read from the fitted curve at half-maximal effect
Summary of the method: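 SH-SY5Y-GLuc SERCaMP MJH297-derived cells (1000 cells/well) were pre-incubated 4 h at 37C, then exposed to compounds for 48 h. Viability was read as CellTiter-Glo luminescence; bortezomib served as positive control.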

[20] = Redox Reaction Profiling qHTS: Assay Interference Panel against the NCATS CANVASS Library (AID 1347401)
Summary of the method: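 Cell-free redox surrogate: 5 uM resazurin + 200 uM DTT, 50 mM HEPES pH 7.3/50 mM NaCl; cpds pinned, 11-pt qHTS; Ex525/Em598 read t0 and t=15 min, dark.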

SMILES | Potency [1] | Potency [2] | Potency [3] | Potency [4] | outcome [5] | Potency [6] | outcome [7] | outcome [8] | Potency [9] | Potency [10] | Potency [11] | outcome [12] | Potency [13] | outcome [14] | outcome [15] | Potency [16] | Potency [17] | Potency [18] | Potency [19] | Potency [20]
CC[C@@H](CO)NC(=O)[C@H]1C=C2c3cccc4[nH]cc(c34)C[C@H]2N(C)C1 | inactive | – | – | – | – | – | – | – | – | – | – | – | – | – | – | – | – | – | – | –
CCN1C[C@]2(C)CC[C@H](O)[C@]34C1C(C[C@H]23)[C@@]12CC[C@H](CC14)[C@](O)(COC(=O)c1ccc(OC)c(OC)c1)[C@H]2O (some centres undefined) | – | inactive | inactive | inactive | inactive | inactive | inactive | inactive | inactive | inactive | inactive | inactive | inactive | inactive | inactive | inactive | inactive | inactive | inactive | inactive
CO[C@H](c1ccccc1)[C@H]1NC(=O)C(C)NC(=O)C(C[C@@H](C)CO)N(C)C(=O)[C@@H](C(O)c2cn(C(C)(C)C3CO3)c3ccccc23)NC(=O)C(C(C)C=C(C)C)NC(=O)C(CC(C)C)N(C)C(=O)C(C(C)C)NC1=O (some centres undefined) | – | 21.6 µM (active) | inactive | inactive | inactive | inactive | inactive | inactive | inactive | inactive | inactive | inactive | inactive | inactive | inactive | inactive | inactive | inactive | inactive | inactive
O=C(c1ccccc1O)c1[nH]c(Cl)c(Cl)c1-n1c(C(=O)c2ccccc2O)cc(Cl)c1Cl | – | 2.47 µM (active) | 3.75 µM (active) | 6.68 µM (active) | inactive | inactive | inactive | inactive | 2.64 µM (active) | 2.96 µM (active) | 3.71 µM (active) | inactive | inactive | inactive | inactive | 0.0933 µM (active) | inactive | 1.32 µM (active) | 19.1 µM (active) | inactive
CCCCCCC[n+]1ccc(-c2cc[n+](CCCCCCC)cc2)cc1 | inactive | – | – | – | – | – | – | – | – | – | – | – | – | – | – | – | – | – | – | –
CCC(=O)CCCCC[C@@H]1NC(=O)[C@H]2CCCCN2C(=O)[C@H]([C@@H](C)CC)NC(=O)[C@H](Cc2cn(OC)c3ccccc23)NC1=O | – | 13.9 µM (active) | 2.11 µM (active) | 0.53 µM (active) | inactive | inactive | inactive | inactive | 13.2 µM (active) | 5.9 µM (active) | 2.34 µM (active) | inactive | inactive | inactive | inactive | inactive | inactive | 1.86 µM (active) | 3.81 µM (active) | inactive
COc1ccc(C23Oc4cc(OC)cc(OC)c4[C@](O)([C@H](c4ccccc4)C2C(=O)NCCCCNC(=O)c2ccccc2)[C@@H]3O)cc1 (some centres undefined) | – | 49.3 µM (active) | inactive | inactive | inactive | inactive | inactive | inactive | inactive | inactive | inactive | inactive | inactive | inactive | inactive | inactive | inactive | inactive | inactive | inactive
CNCCc1ccccc1 | – | inactive | inactive | inactive | inactive | inactive | inactive | inactive | inactive | inactive | inactive | inactive | inactive | inactive | inactive | inactive | inactive | inactive | inactive | inactive
CCN1C[C@]2(C)CC[C@@H](O)[C@]34C1[C@H](C[C@H]23)C12CCC(CC14)[C@](O)(CO)[C@H]2O (some centres undefined) | – | inactive | inactive | inactive | inactive | inactive | inactive | inactive | inactive | inactive | – | inactive | inactive | inactive | inactive | inactive | inactive | inactive | inactive | inactive
C[C@@H](N)Cn1ccc2cc(F)c(Cl)cc21 | inactive | – | – | – | – | – | – | – | – | – | – | – | – | – | – | – | – | – | – | –
COC(=O)C1=C2Nc3ccccc3[C@@]23CCN2CC(C(C)=O)C1C[C@H]23 (some centres undefined) | – | 55.3 µM (active) | inactive | inactive | inactive | inactive | inactive | inactive | inactive | inactive | inactive | inactive | inactive | inactive | inactive | inactive | inactive | inactive | inactive | inactive
